Screening results from PubChem BioAssay.
In the library only some 7.8% were active in any assay of this set; here they are far more common.
VACV mCherry inh: vaccinia inhibition (mCherry reporter); Vaccinia virus mCherry reporter infection, fluorescence; Potency, µM (series often up to 36.5 µM), for the others: at the top dose activity change, negative = inhibition, hits mostly inhibitors; 310,000 tested, 0.63% active; AID 720579; calls by dose curve; tested in A549 cells; also: potency is read from the fitted curve at half-maximal effect; nearly all actives have a fitted effect of over 35% in size
Marburg entry inh: blocks Marburg virus binding to or entry into cells; Marburg virus pseudotyped entry inhibition, cell reporter; Potency, µM (doses to about 37.8 µM), for inactives: at the top dose activity change, negative = inhibition, most hits filed as inhibitors; 300,000 tested, 1.8% active; AID 540276; calls by dose curve; tested in HEK293 cells; also: potency is read from the fitted curve at half-maximal effect
VACV Venus inh: inhibitors of vaccinia virus (Venus reporter); Vaccinia virus Venus reporter expression, fluorescence; Potency, µM (highest dose often 36.5 µM), for the others: at the highest dose activity change, negative = inhibition, usual class: inhibitors; 330,000 tested, 0.46% active; calls by dose curve; tested in A549 cells; also: potency is read from the fitted curve at half-maximal effect; nearly all actives have a fitted effect of over 30% in size
HCMV inh: inhibitors of human cytomegalovirus | HFF cells, HCMV-luciferase reporter, 72 h; stronger effect = lower value | activity change, negative = inhibition, % at 57.5 µM | 410,000 tested, 4.5% active; in the data active = activity change below about -60%; inconclusive = no clear call, values can overlap the other calls; inactive = above about -39%
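Cell-based, HFFs, 1000 cells/well, 16 h 37C; cpds in DMSO + HCMV-luc, MOI 1 PFU/cell; 72 h 37C; OneGlo luminescence after 5 min RT; norm. to buffer vs Salinomycin 10uM.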
LASV entry inh: blocks Lassa virus binding to or entry into cells | Lassa virus pseudotype entry inhibition, cell reporter | Potency, µM (doses to about 37.9 µM), for the others: at the top dose activity change, negative = inhibition, actives largely listed as inhibitors | 300,000 tested, 1.2% active | AID 540256; calls by dose curve; tested in HEK293 cells; also: potency is read from the fitted curve at half-maximal effect; nearly all actives have a fitted effect of over 50% in size
HCV inh: blocks hepatitis C virus. Huh7.5.1 HCVcc-Cre infection, luciferase reporter, 44 h. Potency, µM (top dose mostly 41.8 µM), without a hit: at the highest dose activity change, negative = inhibition, actives largely listed as inhibitors. 340,000 tested, 3.4% active. AID 651820; active = well fitted inhibition curve with a large enough effect; inconclusive = small, poorly fitted or top-dose-only effect, or another doubt; inactive = no such curve, though single readings can be large or run the other way; also: potency is read from the fitted curve at half-maximal effect
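Infectious HCVcc-Cre (~0.5 moi) was added to cells just after compound, with cells seeded 4 h earlier at 1,000 per well. Luciferase activity after 44 h culture reported infection; substrate was incubated 15 min at room temperature before reading.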
The depositor's hits bear a star; i = inactive; u = inconclusive; x = no result given; [ ] = remark or other dose. % is scaled to controls: 0 for no effect and ±100 for the full control effect.

SMILES	VACV mCherry inh	Marburg entry inh	VACV Venus inh	HCMV inh	LASV entry inh	HCV inh
Cc1ccc(S(=O)(=O)Nc2ccc3c(c2)C(=O)N([C@H](C)CO)C[C@H](C)[C@@H](CN(C)Cc2ccc(-c4ccccc4)cc2)O3)cc1	u	x	10µM*	x	x	u
Cc1cc(C(=O)Cn2nc(C(=O)O)c3ccccc3c2=O)c(C)n1CC(F)(F)F	-17%	u	-11%	83	10%	-16%
CCc1ccc(CNCc2cccs2)cc1	-8%	6%[46.1 µM]	-3%	-9	x	11%
CCn1cc(C2=NCCO2)c2ccccc21	10µM*	-6%	u	-8	x	u
N#Cc1ccc2c(=O)n(-c3ccccc3)sc2c1	-26%	x	-24%	45	x	x
COc1cc(/C=N/Nc2cccc3cccnc23)cc(OC)c1O	-11%	x	-9%	7	x	22µM*
COc1ccc(CN(C)CC2CCCN(CCc3ccc(Cl)cc3)C2)cc1OC (centres undefined)	-15%	2.2µM*	-13%	43	u	10µM*
CC(=O)c1sc(-c2ccccc2)cc1N	-5%	2%[46.1 µM]	-21%	19	u	8.9µM*
CCN(CC)CCn1c(=N)n(CC(=O)c2ccc(Br)s2)c2ccccc21	u	7.1µM*	-28%	-97*	u	-88%
COC(=O)c1c(NC(=O)c2ccc([N+](=O)[O-])o2)sc2c1CCN(C(C)C)C2	u	u	14µM*	u	u	2.8µM*
Cc1ccc(OCC(=O)Nc2cc(-c3nc4cc(Cl)ccc4o3)ccc2C)c(C)c1	-5%	x	-11%	x	x	x
CC(C)(C)c1ccc(OCCCNCc2ccccc2)cc1	-14%	u	u	27	u	11µM*
O=C(CN1C(=O)/C(=C/c2ccccc2)Sc2ccccc21)NCCCN1CCOCC1	x	x	x	-62*	x	-17%
CCOc1ccc(-c2cc(C(=O)Nc3ccc(C)c(NS(C)(=O)=O)c3)[nH]n2)c(C)c1	11µM*	x	u	-91*	x	x
Cc1ccc(C(C)C)cc1S(=O)(=O)NC1CC(C)(C)NC(C)(C)C1	-11%	13µM*	-24%	-14	u	-18%
COc1cccc(CN(C)CC(=O)Nc2cccc(C(F)(F)F)c2)c1OC	-2%	-12%[46.1 µM]	-11%	-31	-20%	10µM*
CCOC(=O)C1=C(C)NC(C)=C(C(=O)OCC)C1C(=O)OCC(=O)NCc1ccc(F)cc1	x	x	x	-16	x	3.5µM*
Oc1ccc(C[C@H]2CNC(=S)N2CC2CCCN2C[C@H](Cc2ccc(O)cc2)N2C[C@H](Cc3ccccc3)N(CCc3ccccc3)C2=S)cc1 (some centres undefined)	u	x	u	-24	x	4.5µM*
CCCCOc1ccc(C(=O)Nc2onc3c2CCCC3)cc1	-11%	u	-4%	99	u	x
O=C1Nc2cc(C(=O)NCCN3CCCCCC3)ccc2S/C1=C\c1ccccc1	x	x	x	-100*	x	14µM*
CCN(C(=O)Cn1cnc2c1c(=O)n(C)c(=O)n2C)c1ccccc1C	-8%	x	-2%	0	-14%[46.1 µM]	x
CCOC(=O)C1=C(C)NC(C)=C(C(=O)OCC)C1c1ccc(O)cc1	x	u	-3%	144	u	-5%
COc1ccc(CCC(=O)Nc2ccc(S(=O)(=O)N3CCOCC3)cc2)cc1	-24%	-1%[46.1 µM]	-4%	53	-12%[46.1 µM]	-19%
COC(=O)c1c(Cl)c2n3ccccc3c(C)c(-c3ccccc3)c-2c1C(=O)OC	i	u	41%	90	-26%	13µM*
COC(=O)c1c(OCCN2CCCCC2)cc(=O)n2c1CCN(Cc1cccc3nccnc13)CC2	i	x	-15%	x	x	x
SMILES	VACV mCherry inh	Marburg entry inh	VACV Venus inh	HCMV inh	LASV entry inh	HCV inh
S=c1[nH]nc(COc2ccccc2)n1/N=C/C=C/c1ccccc1	-13%	33%	-2%	-20	u	14%
CCCCn1c(SCC(=O)Nc2nnc(C(C)C)s2)nc2c1c(=O)n(C)c(=O)n2C	x	-4%	x	-75*	u	u
Cc1c(NC(C)C)c(=O)n(-c2ccccc2)n1C	-3%	x	-16%	-16	x	0.56µM*
CCS(=O)(=O)c1ccccc1C(=O)Nc1ccc(-c2nc3ccccc3s2)cc1	-5%[7.34 µM]	x	-12%[7.34 µM]	28	-21%[46.1 µM]	x
Cc1cc(C)c(C#N)c(SCC(=O)C(C)(C)C)n1	-15%	12%	-14%	-39	40%	13%
CCN(CC)c1ccc(NC(=O)C(Cc2ccccc2)NS(=O)(=O)c2ccc(Br)s2)c(C)c1 (centres undefined)	-8%	13%[46.1 µM]	-7%	-10	1%[46.1 µM]	x
CCCCCC(=O)N1C[C@H](n2cc(C3CC3)nn2)[C@@H](O)C[C@H]1c1ccc(Cl)cc1	x	x	x	x	-37%[46.1 µM]	x
CCc1cc2c(cc3c(=O)n(CC(=O)NCCc4ccccc4)ncn32)s1	-3%	2%[46.1 µM]	-19%	12	x	x
COc1ccc(Nc2nc(-c3cccs3)nc3ccccc23)cc1	-30%	u	u	-102*	-22%	4.5µM*
OCc1nc2ccccc2n1Cc1ccc(Cl)cc1	i	-29%	-10%	-9	-21%	-7%
Cc1ccc(NC(=O)c2ccc([N+](=O)[O-])o2)c(C)c1	x	x	x	-25	x	14µM*
CS(=O)(=O)Nc1ccc(C2=NN(C(=O)CCCC(=O)O)C(c3cccs3)C2)cc1 (centres undefined)	i	-16%[46.1 µM]	-9%	-84*	17%[46.1 µM]	23%
CCCNC(=O)c1ccccc1NC(=O)c1ccc2c(c1)NC(=O)C(C)S2 (centres undefined)	x	x	x	15	x	4.5µM*
Fc1ccc(CN2CCCCCCC2)cc1	-13%	8%	-13%	6	0%	3%
ON=C(c1ccccc1)c1ccc2c3c(cccc13)CC2	-20%	x	u	-62*	x	x
COc1ccc(C(=O)N(c2ccc(C)cc2)S(=O)(=O)c2ccc(C)cc2)cc1	u	x	-29%	-31	u	x
COc1cc2c(cc1OC)C(C)N(C(=O)C1COc3ccccc3O1)CC2 (centres undefined)	x	u	-15%	-65*	u	u
COc1ccc(OC)c(C2=Nn3c(nnc3-c3cc(OC)c(OC)c(OC)c3)SC2)c1	-16%	u	u	37	-25%[14.3 µM]	x
COc1ccc(-c2csc3ncnc(N4CCN(Cc5ccccc5)CC4)c23)cc1	-14%	1%	-16%	-89*	11%	3%
COc1ccc(OC)c(/C=C/c2cc3ccccc3cn2)c1	u	x	-41%	x	x	x
O=C(NCc1ccccc1)C1C(c2ccc3c(c2)OCO3)=Nc2ccccc2N1C(=O)c1ccco1 (centres undefined)	u	x	-14%	-62*	x	x
CC(=O)C(C)Oc1ccc2c3c(c(=O)oc2c1C)CCCC3 (centres undefined)	x	2%	x	-11	-29%	10µM*
CCCn1cc(S(=O)(=O)c2ccccc2)c(=O)c2cc(F)c(N3CCCCCC3)cc21	-28%	x	u	u	u	x
CC(C)(C)c1ccc(OCCCC(=O)NNC(=O)c2ccccc2O)cc1	14µM*	u	u	20	u	u
Cc1ccc(C(=O)NC(NC(=O)c2ccc(C)cc2)c2cccc([N+](=O)[O-])c2)cc1	-8%	-24%	-4%	-60*	-17%	-3%
O=C(Nc1c(C(=O)Nc2cccc(F)c2)oc2ccccc12)c1cc2ccccc2o1	-13%	1%[46.1 µM]	-14%	-19	-2%[46.1 µM]	x
